PubChem BioAssay (EPA / NIEHS)
Several values for one entry are separate records, joined by “and”; a condition that tells them apart may be missing. Equal entries are not always repeated. Some compounds were tested as several samples or in several runs, with calls that do not always agree. Activity calls are given as the source filed them. Rule for the calls: active = hit-call score of the fitted dose curve at least 0.9, where 1 is the maximum; inactive = score below 0.9.

Columns and labels:
[1] = ATG_CRE_CIS: Attagene CIS-FACTORIAL HepG2 Assay for human cAMP Responsive Element (CRE) binding protein 3 (AID 2282926); conditions: HepG2 CRE cis-reporter, Attagene multiplexed mRNA; actives raise or lower the signal
How it was run: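 Human liver HepG2, transient MRTU transfection, 24 h compound exposure. Total RNA → oligo(dT) RT → PCR → 6-FAM primer extension → HpaI cut → CE. Activity called both directions vs DMSO.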

[2] = target: CCAAT/enhancer-binding protein beta (Homo sapiens) (UniProt P17676); assay: ATG_C_EBP_CIS: Attagene CIS-FACTORIAL HepG2 Assay for human CCAAT/Enhancer Binding Protein (C/EBP) beta (AID 2282927); conditions: HepG2 Attagene cis-factorial transcription factor reporter; actives raise or lower the signal
CCAAT/enhancer-binding protein beta (Homo sapiens), sequence (P17676 whole entry, looked up): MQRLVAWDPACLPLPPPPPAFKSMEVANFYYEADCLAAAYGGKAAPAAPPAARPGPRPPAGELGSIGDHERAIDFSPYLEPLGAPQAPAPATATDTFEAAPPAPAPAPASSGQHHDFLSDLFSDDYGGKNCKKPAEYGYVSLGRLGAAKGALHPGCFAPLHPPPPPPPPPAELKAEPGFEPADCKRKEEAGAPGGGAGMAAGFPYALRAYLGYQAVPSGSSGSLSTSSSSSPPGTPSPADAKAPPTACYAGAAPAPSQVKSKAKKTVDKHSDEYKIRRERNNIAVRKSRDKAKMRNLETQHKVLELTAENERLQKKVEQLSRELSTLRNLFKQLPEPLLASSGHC
How it was run: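 Endogenous transcription factor activity in human liver HepG2 cells is inferred from induction of a CEBPB-linked reporter mRNA. Exposure lasts 24 h; activity is fitted in both directions relative to DMSO.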

[3] = ATG_CMV_CIS: Attagene CIS-FACTORIAL HepG2 Assay for human CMV (Internal Marker) (AID 2282928); conditions: HepG2 CMV promoter reporter, transcription factor profiling; actives raise or lower the signal;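 note: endpoint acts as a background internal control marker rather than a target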
How it was run: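 HepG2 cells transiently transfected with multiple cis-regulated reporter units; 24 h compound exposure. Reporter mRNA quantified by RT-PCR, 6-FAM primer-extension labeling, HpaI digestion and capillary electrophoresis; bidirectional fitting against DMSO baseline.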

[4] = ATG_DR4_LXR_CIS: Attagene CIS-FACTORIAL HepG2 Assay for human Liver X Receptor (LXR), DR4 submotif (AID 2282929); conditions: HepG2 Attagene DR4 cis-reporter, mRNA transcription; actives raise or lower the signal
How it was run: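 Endogenous factor activity at a DR4 cis-element is read as reporter mRNA in transiently transfected HepG2 cells. Exposure lasts 24 h; transcripts are amplified, fluorescently labelled and sized by capillary electrophoresis, with DMSO as baseline.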

[5] = target: Aryl hydrocarbon receptor (Homo sapiens) (UniProt P35869); assay: ATG_Ahr_CIS: Attagene CIS-FACTORIAL HepG2 Assay for human Aryl Hydrocarbon Receptor (Ahr) (AID 2282930); conditions: HepG2 AhR cis-factorial reporter transcription; actives raise or lower the signal
Aryl hydrocarbon receptor (Homo sapiens), sequence (P35869 whole entry, looked up): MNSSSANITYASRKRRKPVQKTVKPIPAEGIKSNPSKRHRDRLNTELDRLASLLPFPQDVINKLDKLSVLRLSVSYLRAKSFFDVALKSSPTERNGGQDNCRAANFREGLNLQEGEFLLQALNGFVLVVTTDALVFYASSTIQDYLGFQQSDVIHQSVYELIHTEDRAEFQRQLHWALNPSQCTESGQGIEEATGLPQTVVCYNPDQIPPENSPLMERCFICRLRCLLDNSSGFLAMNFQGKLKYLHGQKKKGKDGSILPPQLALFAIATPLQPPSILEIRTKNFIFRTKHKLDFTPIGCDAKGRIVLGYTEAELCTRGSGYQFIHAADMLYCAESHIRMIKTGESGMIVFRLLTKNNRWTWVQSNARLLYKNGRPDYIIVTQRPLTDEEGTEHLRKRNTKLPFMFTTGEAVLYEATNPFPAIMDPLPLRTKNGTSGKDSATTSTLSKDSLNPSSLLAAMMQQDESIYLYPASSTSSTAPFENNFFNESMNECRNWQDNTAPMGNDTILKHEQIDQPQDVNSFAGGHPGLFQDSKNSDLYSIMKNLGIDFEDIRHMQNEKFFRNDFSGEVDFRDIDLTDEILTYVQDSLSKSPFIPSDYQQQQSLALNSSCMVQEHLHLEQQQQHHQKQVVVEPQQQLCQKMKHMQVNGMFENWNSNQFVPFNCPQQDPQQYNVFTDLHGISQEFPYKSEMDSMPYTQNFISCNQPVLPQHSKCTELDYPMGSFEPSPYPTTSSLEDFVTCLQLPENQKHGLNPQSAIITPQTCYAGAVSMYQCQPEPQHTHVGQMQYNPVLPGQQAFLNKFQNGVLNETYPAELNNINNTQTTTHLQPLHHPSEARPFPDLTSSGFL
How it was run: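 Transient MRTU transfection of HepG2 → 24 h compound exposure → total RNA, oligo(dT) RT → PCR, 6-FAM extension, HpaI cut → CE fluorescence. DMSO = baseline; bidirectional curve fit.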

[6] = ATG_AP_1_CIS: Attagene CIS-FACTORIAL HepG2 Assay for human Activator Protein 1 (AP-1) (AID 2282931); conditions: HepG2 Attagene cis-factorial AP-1 reporter mRNA; actives raise or lower the signal
How it was run: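 Fluorescence of labelled PCR fragments separated by capillary electrophoresis gives reporter mRNA levels. HepG2 with transfected cis-regulated reporter units, 24 h exposure; DMSO serves as baseline for bidirectional curve fits.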

[7] = ATG_AP_2_CIS: Attagene CIS-FACTORIAL HepG2 Assay for human Activator Protein 2 (AP-2) (AID 2282932); conditions: HepG2 AP-2 cis-reporter, Attagene transcription factor profiling; actives raise or lower the signal
How it was run: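 HepG2, transient MRTU transfection, cis-regulated reporters; 24 h compound exposure; RNA isolated, RT-PCR, 6-FAM labelling, HpaI digest, CE fluorescence. DMSO = negative control/baseline, bidirectional fit.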

[8] = ATG_BRE_CIS: Attagene CIS-FACTORIAL HepG2 Assay for human Bone Morphogenetic Protein (BMP) Response Element (BRE) (AID 2282933); conditions: HepG2 BMP response element reporter, Attagene transcription factor profiling; actives raise or lower the signal
How it was run: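 After a 24 h chemical treatment, transiently transfected HepG2 cells were lysed for RNA; reporter transcripts were quantified by fluorescent RT-PCR and capillary electrophoresis, normalised to DMSO.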

[9] = target: Retinoic acid receptor alpha (Homo sapiens) (UniProt P10276); assay: ATG_DR5_RAR_CIS: Attagene CIS-FACTORIAL HepG2 Assay for human Retinoic Acid Receptor Alpha (RARE), DR5 submotif (AID 2282934); conditions: HepG2 Attagene cis-factorial RARE DR5 reporter, mRNA; actives raise or lower the signal;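 for AC50: reporter responds to endogenous RAR alpha beta and gamma in HepG2 not RARA alone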
Retinoic acid receptor alpha (Homo sapiens), sequence (P10276 whole entry, looked up): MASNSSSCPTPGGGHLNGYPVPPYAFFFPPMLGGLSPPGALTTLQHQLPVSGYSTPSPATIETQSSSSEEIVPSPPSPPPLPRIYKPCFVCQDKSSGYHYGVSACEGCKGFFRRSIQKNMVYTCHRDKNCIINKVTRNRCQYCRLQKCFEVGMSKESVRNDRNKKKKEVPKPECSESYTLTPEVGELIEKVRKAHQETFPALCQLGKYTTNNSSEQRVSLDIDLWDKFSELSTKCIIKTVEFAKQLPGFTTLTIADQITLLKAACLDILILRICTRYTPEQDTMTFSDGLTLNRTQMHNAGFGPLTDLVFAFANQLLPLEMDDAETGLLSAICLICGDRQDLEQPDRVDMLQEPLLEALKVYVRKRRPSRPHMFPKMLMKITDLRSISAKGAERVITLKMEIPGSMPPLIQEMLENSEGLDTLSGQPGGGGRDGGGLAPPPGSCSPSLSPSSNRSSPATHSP
How it was run: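 Transient MRTU transfection of HepG2; 24 h compound treatment; TriZol RNA, oligo(dT) RT, PCR, FAM labelling, capillary electrophoresis. Bidirectional fit vs DMSO. Endogenous TF activity at DR5 RARE.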

[10] = target: Transcription factor E2F1 (Homo sapiens) (UniProt Q01094); assay: ATG_E2F_CIS: Attagene CIS-FACTORIAL HepG2 Assay for human E2F Transcription Factor 1 (AID 2282935); conditions: HepG2 Attagene cis-reporter, E2F reporter RNA transcripts; actives raise or lower the signal
Transcription factor E2F1 (Homo sapiens), sequence (Q01094 whole entry, looked up): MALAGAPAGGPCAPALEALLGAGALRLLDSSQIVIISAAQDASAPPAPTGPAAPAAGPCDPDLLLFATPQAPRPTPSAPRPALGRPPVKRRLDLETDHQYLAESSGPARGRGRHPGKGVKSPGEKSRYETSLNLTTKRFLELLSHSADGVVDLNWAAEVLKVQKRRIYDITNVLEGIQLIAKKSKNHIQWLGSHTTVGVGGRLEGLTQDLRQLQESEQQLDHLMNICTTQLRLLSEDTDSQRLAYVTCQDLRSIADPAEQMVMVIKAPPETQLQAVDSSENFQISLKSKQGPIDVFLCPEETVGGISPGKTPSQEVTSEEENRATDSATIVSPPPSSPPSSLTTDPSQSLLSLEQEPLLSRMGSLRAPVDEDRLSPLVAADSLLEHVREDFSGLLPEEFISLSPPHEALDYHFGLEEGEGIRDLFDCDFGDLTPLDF
How it was run: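 Cis-element reporter mRNA induction in transiently transfected HepG2, 24 h exposure. Activity fitted in both directions relative to DMSO negative control.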

[11] = ATG_E_Box_CIS: Attagene CIS-FACTORIAL HepG2 Assay for human Enhancer Box (E-box) (AID 2282936); conditions: HepG2 E-box cis-reporter transcription, actives raise or lower the signal
How it was run: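 Cells: HepG2 (human liver), transient MRTU transfection. Exposure 24 h. RNA → oligo(dT) RT → PCR → 6-FAM label → HpaI → CE. Activity fitted both directions relative to DMSO.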

[12] = ATG_M_61_CIS: Attagene CIS-FACTORIAL HepG2 Assay for M61 Transcription Factor (Internal Marker) (AID 2282937); conditions: HepG2 Attagene CIS-FACTORIAL M61 internal marker reporter; actives raise or lower the signal
How it was run: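 This endpoint serves as an internal background control within a multiplexed HepG2 cis-reporter panel. Cells are exposed for 24 h; reporter mRNA is amplified, fluorescently labelled and sized by capillary electrophoresis, with DMSO as negative control.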

[13] = ATG_EGR_CIS: Attagene CIS-FACTORIAL HepG2 Assay for human Early Growth Response 1 (EGR1) (AID 2282938); conditions: HepG2 Attagene CIS-FACTORIAL EGR reporter mRNA; actives raise or lower the signal
How it was run: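 HepG2, transient MRTU transfection (cis promoters), 24 h compound. RNA → RT (oligo-dT) → PCR → 6-FAM labelling → HpaI cut → CE fluorescence. Bidirectional fit, DMSO baseline.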

[14] = ATG_M_19_CIS: Attagene CIS-FACTORIAL HepG2 Assay for M19 Transcription Factor (Internal Marker) (AID 2282939); conditions: HepG2 Attagene CIS-FACTORIAL M19 internal marker reporter; actives raise or lower the signal
How it was run: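 In this multiplexed cell assay, transiently transfected HepG2 reporter units report endogenous transcription-factor activity; after 24 hours of treatment, labelled reporter cDNA fragments are quantified by capillary electrophoresis and fitted bidirectionally against DMSO.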

[15] = ATG_Ets_CIS: Attagene CIS-FACTORIAL HepG2 Assay for human Erythroblast Transformation Specific (ETS) (AID 2282941); conditions: HepG2 ETS cis-reporter transcription, actives raise or lower the signal
How it was run: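 HepG2 cells transiently transfected with cis-promoter reporter transcription units were dosed for 24 h; reporter mRNA was measured by RT-PCR, 6-FAM primer extension, HpaI digestion and capillary electrophoresis, with bidirectional fitting against DMSO baseline.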

[16] = target: Hepatocyte nuclear factor 3-beta (Homo sapiens) (UniProt Q9Y261); assay: ATG_FoxA2_CIS: Attagene CIS-FACTORIAL HepG2 Assay for human Forkhead box A2 (FOXA2) (AID 2282942); conditions: HepG2 cis-reporter transcription factor activity, 24 h; actives raise or lower the signal
Hepatocyte nuclear factor 3-beta (Homo sapiens), sequence (Q9Y261 whole entry, looked up): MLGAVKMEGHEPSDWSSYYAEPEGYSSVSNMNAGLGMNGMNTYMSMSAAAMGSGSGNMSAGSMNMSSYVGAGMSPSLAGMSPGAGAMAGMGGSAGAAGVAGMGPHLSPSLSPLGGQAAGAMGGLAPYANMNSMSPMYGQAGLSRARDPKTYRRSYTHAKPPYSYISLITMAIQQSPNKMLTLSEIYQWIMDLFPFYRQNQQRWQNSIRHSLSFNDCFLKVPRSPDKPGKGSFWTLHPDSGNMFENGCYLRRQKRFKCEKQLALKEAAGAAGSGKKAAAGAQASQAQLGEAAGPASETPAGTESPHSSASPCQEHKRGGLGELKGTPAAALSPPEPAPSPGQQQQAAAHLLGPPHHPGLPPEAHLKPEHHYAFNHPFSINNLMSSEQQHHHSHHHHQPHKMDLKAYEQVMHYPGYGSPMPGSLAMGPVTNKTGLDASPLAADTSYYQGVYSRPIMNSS
How it was run: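 Cells: HepG2, transient multiplex reporter transfection. Exposure 24 h. Detection: reporter-specific RT-PCR, fluorescent labelling, restriction digest, capillary electrophoresis. Analysis: bidirectional curve fit, DMSO as negative control.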

[17] = ATG_FoxO_CIS: Attagene CIS-FACTORIAL HepG2 Assay for human Forkhead box O (FoxO) (AID 2282943); conditions: HepG2 Attagene cis-reporter, FoxO element, mRNA; actives raise or lower the signal
How it was run: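 HepG2, transient MRTU transfection (cis element, endogenous TFs). Dose 24 h. TriZol RNA → oligo(dT) RT → PCR → 6-FAM primer extension → HpaI cut → CE. Gain/loss vs DMSO.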

[18] = ATG_GATA_CIS: Attagene CIS-FACTORIAL HepG2 Assay for human GATA Binding Protein (AID 2282944); conditions: HepG2 GATA cis-element reporter, Attagene multiplex mRNA; actives raise or lower the signal
How it was run: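 Measures endogenous transcription factor-driven reporter mRNA in HepG2 cells transiently carrying cis-regulated constructs. 24 h dosing; RNA via oligo(dT) reverse transcription, PCR, HpaI digestion, capillary electrophoresis; fitted relative to DMSO.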

[19] = ATG_GLI_CIS: Attagene CIS-FACTORIAL HepG2 Assay for human Zinc Finger Protein GLI1 (AID 2282945); conditions: HepG2, Attagene cis-factorial reporter mRNA, GLI element; actives raise or lower the signal
How it was run: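 Bidirectional curve fits relative to DMSO, using reporter mRNA levels from RT-PCR plus capillary electrophoresis. Cells were HepG2 transiently carrying cis-regulated reporter constructs, harvested 24 h after dosing.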

[20] = ATG_ERE_CIS: Attagene CIS-FACTORIAL HepG2 Assay for Estrogen Response Element (ERE) (AID 2282940); conditions: HepG2 ERE cis-reporter, Attagene RNA transcript; actives raise or lower the signal
How it was run: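 Measuring endogenous transcription factor output, the assay doses transfected HepG2 cells for 24 hours and quantifies reporter transcripts by fluorescent RT-PCR and capillary electrophoresis, with DMSO as baseline.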

Measured: AC50

CN(C)P(=O)(N(C)C)N(C)C
not listed: [20]
inactive: all other assays above

c1cc[c]([Hg][c]2ccccc2)cc1
active: [1] 22.6 µM | [2] 21.3 µM | [13] 26.4 µM
not listed: [19] | [20]
inactive: all other assays above

CC(C)(C)CC(C)(C)c1ccc(O)cc1
active: [3] 17.1 µM and 18 µM | [4] 14.4 µM | [6] 19.4 µM | [11] 8.06 µM
inactive: [1] | [2] | [3] | [4] | [6] | [8] | [10] | [11] | [12] | [13] | [15] | [16] | [17] | [18] | [19]

O=c1[nH]c(=O)[nH]c(=O)[nH]1
not listed: [20]
inactive: all other assays above

CCCCCCCCc1ccc(O)cc1
active: [4] 11.2 µM | [6] 18.7 µM
inactive: [1] | [2] | [3] | [4] | [5] | [6] | [7] | [8] | [9] | [10] | [11] | [12] | [13] | [14] | [15] | [16] | [17] | [18] | [19]

COc1cc2c(cc1OC)[C@@]13CCN4CC5=CCO[C@H]6CC(=O)N2[C@H]1[C@H]6[C@H]5C[C@H]43
not listed: [19] | [20]
inactive: all other assays above

O=C(O)C(F)(F)C(F)(F)C(F)(F)C(F)(F)C(F)(F)C(F)(F)C(F)(F)C(F)(F)C(F)(F)C(F)(F)F
inactive: [1] | [2] | [5] | [6] | [8] | [9] | [10] | [11] | [14] | [15] | [16] | [17] | [18] | [19]
active: [2] 172 µM | [3] 50.4 µM and 31.3 µM | [4] 24.6 µM and 13.1 µM | [6] 23.9 µM | [9] 129 µM | [11] 54.5 µM | [13] 24.7 µM and 14.8 µM | [14] 138 µM | [18] 148 µM | [19] 174 µM

O=CC=O
not listed: [19] | [20]
inactive: all other assays above

CCC(=O)C(CC(C)N(C)C)(c1ccccc1)c1ccccc1 (configuration not stated)
active: [4] 92.4 µM | [11] 48.8 µM
not listed: [19]
inactive: all other assays above

CCOP(=O)(CN(CCO)CCO)OCC
not listed: [20]
inactive: all other assays above

N#Cc1ccccn1
inactive: all assays above

O=C(Cc1ccccc1)c1ccccc1
active: [20] 24.9 µM
not listed: [14]
inactive: all other assays above

Nc1ncc([N+](=O)[O-])s1
active: [5] 62 µM
inactive: all other assays above

CC(C)(c1ccccc1)c1ccc(O)c(C(C)(C)c2ccccc2)c1
active: [1] 2.2 µM | [3] 14.9 µM | [6] 7.38 µM | [9] 2.85 µM | [11] 16.9 µM | [13] 9.29 µM | [20] 5.86 µM | [17] 15.2 µM
not listed: [14]
inactive: all other assays above
